Source: PMC5540273 (PLoS ONE, 2017)

Experiments:
Conditions in all cases: concentration: 1 μM, replicates: in singlicate; n = 1
CSF1R-autoinhibited = tested on: CSF1R-autoinhibited
CSF1R = tested on: CSF1R
CSK = tested on: CSK
CSNK1A1L = tested on: CSNK1A1L
CSNK1A1 = tested on: CSNK1A1
CSNK1D = tested on: CSNK1D
CSNK1E = tested on: CSNK1E
CSNK1G1 = tested on: CSNK1G1
CSNK1G2 = tested on: CSNK1G2
CSNK1G3 = tested on: CSNK1G3
CSNK2A1 = tested on: CSNK2A1
CSNK2A2 = tested on: CSNK2A2
CTK = tested on: T1, CTK
T1 construct: gene MATK

DAPK1 = tested on: DAPK1
DAPK2 = tested on: DAPK2
DAPK3 = tested on: DAPK3
DCAMKL1 = tested on: T2, DCAMKL1
T2 construct: gene DCLK1

DCAMKL2 = tested on: T3, DCAMKL2
T3 construct: gene DCLK2

DCAMKL3 = tested on: T4, DCAMKL3
T4 construct: gene DCLK3

DDR1 = tested on: DDR1
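Note: KINOMEscan kinase panel screen.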

Structure (SMILES) | %Inh (CSF1R-autoinhibited) [%] | %Inh (CSF1R) [%] | %Inh (CSK) [%] | %Inh (CSNK1A1L) [%] | %Inh (CSNK1A1) [%] | %Inh (CSNK1D) [%] | %Inh (CSNK1E) [%] | %Inh (CSNK1G1) [%] | %Inh (CSNK1G2) [%] | %Inh (CSNK1G3) [%] | %Inh (CSNK2A1) [%] | %Inh (CSNK2A2) [%] | %Inh (CTK) [%] | %Inh (DAPK1) [%] | %Inh (DAPK2) [%] | %Inh (DAPK3) [%] | %Inh (DCAMKL1) [%] | %Inh (DCAMKL2) [%] | %Inh (DCAMKL3) [%] | %Inh (DDR1) [%]
Cl.Fc1ccccc1COc1ccc(Nc2ncnc3ccc(-c4nnc(C(F)(F)F)o4)cc23)cc1Cl [GW424170] | 0 | 6 | 0 | 0 | 0 | 5 | 22 | 0 | 0 | 30 | 0 | 15 | 0 | 0 | 0 | 5 | 10 | 1 | 7 | 6
Cl.O=S(=O)(c1cccc(F)c1)c1ccc(Nc2ncnc3cc(Br)sc23)cc1Cl [GSK306886] | 0 | 8 | 30 | 0 | 0 | 36 | 22 | 0 | 0 | 33 | 0 | 37 | 0 | 8 | 0 | 47 | 6 | 0 | 9 | 2
Nc1n[nH]c2nnc(-c3ccccc3)cc12 [SB-517389] | 0 | 18 | 0 | 10 | 0 | 6 | 28 | 7 | 0 | 17 | 0 | 16 | 0 | 28 | 0 | 17 | 11 | 0 | 29 | 9
Clc1ccc(-c2cc(-c3c[nH]nc3-c3ccccn3)ccn2)cc1 [GW681251] | 0 | 8 | 0 | 1 | 18 | 42 | 33 | 0 | 0 | 0 | 0 | 21 | 0 | 0 | 0 | 30 | 0 | 0 | 0 | 73
CSc1ccc(NC2=C(c3ccccc3Cl)C(=O)NC2=O)cc1 [SB-342411] | 0 | 7 | 7 | 0 | 0 | 2 | 19 | 16 | 0 | 0 | 2 | 10 | 0 | 30 | 16 | 11 | 2 | 0 | 43 | 10
CCc1nc(-c2cccc(N(C)S(=O)(=O)c3ccccc3)c2)c(-c2ccnc(Nc3ccc(N4CCN(C(C)=O)CC4)nc3)n2)s1 [GSK1645895] | 0 | 17 | 50 | 0 | 0 | 2 | 55 | 20 | 0 | 26 | 18 | 6 | 0 | 21 | 0 | 4 | 10 | 0 | 4 | 44
Fc1cccc(COc2ccc(Nc3ncnc4nn5ccccc5c34)cc2Cl)c1 [GW689066] | 37 | 0 | 0 | 0 | 0 | 3 | 14 | 0 | 0 | 3 | 0 | 0 | 0 | 0 | 0 | 7 | 0 | 0 | 9 | 0
Clc1cc(Nc2ncnc3cc[nH]c23)ccc1OCc1ccccn1 | 0 | 7 | 17 | 1 | 14 | 4 | 4 | 2 | 11 | 0 | 41 | 31 | 56 | 25 | 0 | 0 | 26 | 21 | 6 | 14
Oc1ccc2ncnc(Nc3ccc(OCc4ccccc4)cc3)c2c1 [GI262866] | 0 | 2 | 0 | 0 | 8 | 4 | 30 | 0 | 17 | 38 | 26 | 10 | 3 | 0 | 0 | 0 | 0 | 0 | 0 | 7
Cn1ccc2ncnc(Oc3ccc(NC(=O)Nc4cccnc4)c(Cl)c3)c21 | 0 | 82 | 0 | 10 | 8 | 0 | 0 | 0 | 5 | 0 | 0 | 19 | 21 | 7 | 0 | 0 | 11 | 0 | 0 | 99.3
Nc1nc(-c2cccnc2)c(-c2ccnc3ccccc23)s1 [GW684083] | 0 | 1 | 0 | 9 | 1 | 65 | 71 | 10 | 0 | 13 | 2 | 1 | 0 | 0 | 0 | 0 | 18 | 4 | 14 | 0
COc1cc2ncnc(Nc3ccc(OCc4ccccc4Br)c(Cl)c3)c2cc1OC.Cl [GI261590] | 10 | 7 | 7 | 0 | 0 | 24 | 24 | 0 | 0 | 27 | 0 | 0 | 0 | 0 | 0 | 17 | 14 | 0 | 21 | 0
O=C(CCO)NCCn1ccc2ncnc(Nc3ccc(Oc4cccc(C(F)(F)F)c4)c(Cl)c3)c21 | 0 | 0 | 3 | 0 | 0 | 0 | 0 | 0 | 0 | 0 | 0 | 0 | 0 | 11 | 0 | 0 | 39 | 0 | 0 | 0
O=C(Nc1ccccc1F)NC1CCN(c2ccnc(Nc3ccc(F)cc3)n2)C1 (centres unmarked) [GSK1379722] | 7 | 4 | 0 | 0 | 0 | 13 | 27 | 0 | 100 | 8 | 0 | 0 | 0 | 0 | 0 | 5 | 0 | 0 | 5 | 3
Nc1nccc2scc(-c3ccc4c(c3)CCN4C(=O)Cc3cc(F)ccc3F)c12 [GSK2587663] | 0 | 67 | 0 | 1 | 0 | 14 | 62 | 0 | 0 | 10 | 0 | 7 | 0 | 27 | 2 | 7 | 14 | 8 | 11 | 10
CCc1nc(-c2cccc(C)c2)c(-c2ccnc(NC(=O)c3ccccc3)c2)s1 | 11 | 11 | 1 | 39 | 81 | 89 | 82 | 0 | 3 | 0 | 12 | 29 | 0 | 23 | 0 | 0 | 11 | 6 | 0 | 0

Structure (SMILES) | %Inh (CSF1R-autoinhibited) [%] | %Inh (CSF1R) [%] | %Inh (CSK) [%] | %Inh (CSNK1A1L) [%] | %Inh (CSNK1A1) [%] | %Inh (CSNK1D) [%] | %Inh (CSNK1E) [%] | %Inh (CSNK1G1) [%] | %Inh (CSNK1G2) [%] | %Inh (CSNK1G3) [%] | %Inh (CSNK2A1) [%] | %Inh (CSNK2A2) [%] | %Inh (CTK) [%] | %Inh (DAPK1) [%] | %Inh (DAPK2) [%] | %Inh (DAPK3) [%] | %Inh (DCAMKL1) [%] | %Inh (DCAMKL2) [%] | %Inh (DCAMKL3) [%] | %Inh (DDR1) [%]
Cl.c1ccc(Cn2ccc3cc(Nc4ncnc5ccccc45)ccc32)cc1 [GW275568] | 0 | 55 | 20 | 0 | 0 | 26 | 55 | 15 | 0 | 22 | 4 | 19 | 0 | 21 | 7 | 30 | 22 | 10 | 2 | 8
O=C(NCCCN1CCCC1=O)c1cnc(NCc2cc(Cl)ccc2Cl)nc1NC1CCNCC1 | 1 | 100 | 0 | 1 | 36 | 28 | 87 | 1 | 0 | 0 | 0 | 7 | 5 | 14 | 0 | 0 | 17 | 12 | 0 | 0
Nc1nc(-c2ccc3c(N)n[nH]c3c2)cc(N2CCC[C@@H](C(=O)Nc3ccccc3)C2)n1.O=C(O)C(F)(F)F.O=C(O)C(F)(F)F [GSK2288359] | 0 | 13 | 8 | 0 | 0 | 0 | 15 | 8 | 100 | 25 | 1 | 18 | 0 | 7 | 0 | 0 | 12 | 0 | 0 | 0
CCCc1ccc(S(=O)(=O)NC2CCN(c3ccnc(Nc4ccc(OC)cc4)n3)C2)cc1 (centres unmarked) [GSK1379737] | 23 | 10 | 0 | 7 | 0 | 14 | 19 | 0 | 0 | 21 | 0 | 0 | 0 | 0 | 0 | 14 | 7 | 0 | 0 | 15
CC(=O)Nc1n[nH]c2ncc(-c3ccccc3)cc12 [SB-548492] | 0 | 19 | 3 | 21 | 0 | 0 | 34 | 0 | 0 | 4 | 20 | 25 | 38 | 100 | 1 | 0 | 36 | 15 | 0 | 0
c1ccc(-c2ccc3c(-c4ccnc(Nc5ccc6c(c5)OCCO6)n4)cnn3n2)cc1 [GW818941] | 0 | 1 | 84 | 0 | 40 | 8 | 0 | 1 | 11 | 27 | 18 | 9 | 2 | 0 | 0 | 0 | 0 | 0 | 0 | 0
CCn1c(-c2ccncc2)nc2cnccc21 [SB-735216] | 47 | 2 | 0 | 10 | 22 | 8 | 0 | 6 | 0 | 4 | 18 | 0 | 11 | 1 | 0 | 0 | 8 | 0 | 0 | 0
Fc1cccc(COc2ccc(Nc3ncnc4cc[nH]c34)cc2Cl)c1 | 0 | 6 | 24 | 6 | 2 | 0 | 10 | 18 | 18 | 4 | 36 | 22 | 53 | 20 | 45 | 22 | 29 | 8 | 8 | 9
Nc1nc(-c2ccccn2)c(-c2ccnc3ccccc23)s1 [GW548057] | 58 | 19 | 3 | 38 | 89 | 83 | 79 | 11 | 0 | 27 | 0 | 17 | 0 | 11 | 13 | 31 | 23 | 11 | 6 | 0
COC(=O)c1cccc(NC(=O)NCCNc2ccnc(Nc3ccc(F)cc3)n2)c1 [GSK1379883] | 0 | 14 | 0 | 4 | 0 | 3 | 29 | 0 | 0 | 25 | 0 | 23 | 0 | 0 | 0 | 13 | 88 | 0 | 24 | 0
COc1ccc(Nc2nccc(N3CCC(NC(=O)c4cccc(NC(C)=O)c4)C3)n2)cc1 (centres unmarked) [GSK1379732] | 49 | 1 | 0 | 7 | 0 | 13 | 16 | 9 | 0 | 24 | 0 | 1 | 0 | 0 | 13 | 18 | 0 | 0 | 7 | 0
O=c1cc(N2CCOCC2)nc2n(Cc3cccc(Cl)c3)ccn12 [GSK2296823] | 0 | 1 | 0 | 12 | 42 | 19 | 34 | 10 | 0 | 23 | 0 | 0 | 22 | 0 | 0 | 7 | 17 | 12 | 0 | 21
Cc1ccc(NC(=O)c2cccc(C#N)c2)cc1-c1ccc(C(=O)Nc2ccncc2)cc1 [GSK1398463] | 0 | 98.3 | 0 | 15 | 0 | 19 | 29 | 23 | 1 | 41 | 0 | 9 | 19 | 0 | 0 | 6 | 19 | 15 | 0 | 100
COc1ccc(Nc2nccc(N3CCC(NC(=O)Nc4ccc5c(c4)OCO5)C3)n2)cc1 (centres unmarked) [GSK1379745] | 16 | 0 | 0 | 24 | 0 | 83 | 22 | 1 | 2 | 16 | 5 | 0 | 0 | 26 | 14 | 17 | 0 | 14 | 0 | 15
CNc1nccc(-c2c(-c3ccc(F)cc3)ncn2CCCN2CCOCC2)n1 [SB-222516] | 0 | 0 | 0 | 2 | 0 | 8 | 19 | 4 | 10 | 4 | 6 | 5 | 0 | 0 | 0 | 15 | 8 | 0 | 19 | 0
